Screening data deposited in PubChem by National Center for Advancing Translational Sciences (NCATS).
HP1b binding inh = blocks HP1-beta chromodomain binding to methylated histone tails; AlphaScreen HP1-beta / biotin-H3K9me3 peptide binding; P83916; Potency, µM (highest dose often 114 µM), for the others: top-dose activity change, negative = inhibition, usual class: inhibitors; 0.56% of 390,000 active; note: nearly all actives have a fitted effect of over 70% in size
Target sequence (P83916 whole entry, looked up): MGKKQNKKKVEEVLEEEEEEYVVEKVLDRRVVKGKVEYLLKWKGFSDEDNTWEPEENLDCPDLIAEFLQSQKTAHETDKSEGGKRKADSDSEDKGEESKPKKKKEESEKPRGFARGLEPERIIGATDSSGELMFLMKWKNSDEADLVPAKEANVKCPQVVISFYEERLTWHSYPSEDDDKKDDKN
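HP1-beta protein (50 nM final) preincubated 30 min at room temperature with biotinylated H3(1-18)K9me3 peptide (50 nM) in PBS pH 7.4, 0.01% Tween-20, then compound added for 30 min. AlphaScreen streptavidin donor/nickel chelate acceptor beads (10 ug/mL final), 30 min dark, luminescence read.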
L3MBTL1 block = blocks human L3MBTL1 | Q9Y468 | AlphaScreen L3MBTL1–H3K9me1 peptide binding | Potency, µM (highest dose often 57.1 µM), for the others: at the top dose activity, negative = inhibition, usual class: inhibitors | 0.66% of 230,000 active | AID 485360; note: % is set by controls: 0 for no effect and ±100 for the full control effect; nearly all actives have a fitted effect of over 60% in size
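First, the protein-peptide complex forms for 30 min at room temperature (L3MBTL1 50 nM, biotinylated H3K9me1 peptide 75 nM). Next, compounds are pin-transferred and incubated 30 min. Finally, AlphaScreen beads are added and read after 30 min.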
JMJD2A Tudor = JMJD2A Tudor domain (human) inhibition; AID 504339; O75164; AlphaScreen JMJD2A-Tudor / H3K4me3 peptide binding; Potency, µM (titrated, usually from 114 µM), without a hit: at the highest dose activity change, negative = inhibition, usual class: inhibitors; 4.4% of 390,000 active; note: % is set by controls: 0 for no effect and ±100 for the full control effect; nearly all actives have a fitted effect of over 50% in size
Sfp PPTase inh = blocks B. subtilis Sfp PPTase activity | Biochemical Sfp PPTase activity, qHTS | Potency, µM, inactives show largest response in the series, negative = inhibition, most hits filed as inhibitors | 3.5% of 310,000 active;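 note: the enzyme is Sfp with the accession as filed and its product quenches rhodamine fluorescence; 0% = enzyme reaction without inhibitor and -100% = no enzyme wells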
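With Hepes-Na pH 7.6 buffer containing 10 mM MgCl2, Sfp (15 nM) modified BHQ-2-YbbR (12.5 uM) using rhodamine-CoA (5 uM). Two reads 30 minutes apart at 525/598 nm yielded each well's rate.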
G9a inh = inhibitors of human histone lysine methyltransferase G9a | Potency, µM (doses to about 102 µM), inactives show top-dose activity, negative = inhibition, hits mostly inhibitors | 8.8% of 350,000 active | G9a H3K9 monomethylation, AlphaScreen, 2 h | AID 504332 | Q96KQ7; note: % is set by controls: 0 for no effect and ±100 for the full control effect; nearly all actives have a fitted effect of over 75% in size
Target sequence (Q96KQ7 913-1193 limits assumed): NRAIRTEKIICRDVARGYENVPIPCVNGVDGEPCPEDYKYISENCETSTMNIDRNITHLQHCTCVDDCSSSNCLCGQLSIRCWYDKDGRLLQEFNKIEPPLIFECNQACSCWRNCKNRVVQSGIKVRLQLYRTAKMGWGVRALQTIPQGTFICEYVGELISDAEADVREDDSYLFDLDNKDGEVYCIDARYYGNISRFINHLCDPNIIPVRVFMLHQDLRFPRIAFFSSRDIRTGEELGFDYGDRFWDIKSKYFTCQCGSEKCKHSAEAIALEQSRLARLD
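AlphaScreen read-out: biotin-H3K9 peptide (500 nM) methylation by 20 nM enzyme with 20 uM SAM, 2 h at room temperature after 15 min compound preincubation; anti-monomethyl H3K9 antibody plus donor/acceptor beads, 10 min dark.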
BAZ2B block = blocks human BAZ2B. 4.4% of 360,000 active. AlphaScreen BAZ2B-H3K14Ac peptide displacement. Potency, µM (titrated, usually from 114 µM), without a hit: at the top dose activity change, negative = inhibition, actives largely listed as inhibitors. Q9UIF8; note: % is set by controls: 0 for no effect and ±100 for the full control effect; nearly all actives have a fitted effect of over 60% in size
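AlphaScreen displacement of biotin-H3(5-23)K14Ac peptide (50 nM final) from BAZ2B (50 nM final) in PBS pH 7.4, 0.01% Tween-20; complex preformed 30 min RT, then compounds (top 110 uM) 30 min RT, beads 20 min dark.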
* hit, by the source's call; ? = inconclusive; . = no result shown; ! = a repeat was not active; [ ] = remark or other dose. Only some compounds are listed: those with a hit (about 12% of all), similar ones and a draw of the others. Calls come from the whole dose curve; as a rule, active = well fitted curve in the direction sought with a large enough effect; inconclusive = small, poorly fitted or top-dose-only effect, or another doubt; inactive = no such curve, though single readings can be large; an effect the other way counts as inactive or inconclusive. Potency is the fitted concentration of half-maximal effect.

SMILES	HP1b binding inh	L3MBTL1 block	JMJD2A Tudor	Sfp PPTase inh	G9a inh	BAZ2B block
COc1cccc(Cn2c(=O)c(-c3cccs3)nc3cnc(Nc4ccccc4)nc32)c1	.	.	.	0.9%	5.1%[12.7 µM]	.
CCN(C(=O)Cn1c(=O)oc2cc(Cl)ccc21)c1cccc(C(F)(F)F)c1	40.5%	.	5.5%	.	1.8%[59 µM]	12.0%
CC1CCCN(C(=O)c2ccc([N+](=O)[O-])o2)C1 (stereo not given)	23.6%	.	-11.0%	15.4%	15.0%	-0.3%
CCN(CC)CCCn1c(=S)[nH]c2cc(OC)c(OC)cc2c1=O	20.6%	.	?	3.3%	?	-29.7%
Cc1ccc(OC(=O)COc2ccccc2)c(-n2nc3ccccc3n2)c1	114.3%	.	54.9%	?	73.7%	56.2µM*
O=c1c(N2CCc3ccccc3C2)csc2ccc(Br)cc12	50.0%[57 µM]	.	-4.8%	.	-32.8%[59 µM]	1.1%
NC(=S)N/N=C/c1ncc(C(F)(F)F)cc1Cl	41.7%	?	?	25.1µM*	-28.2%	50.1µM*
CCCn1c(N)c(C(=O)CN(C)CC(=O)Nc2c(C)cc(C)cc2C)c(=O)[nH]c1=O	32.6%	-7.5%	-12.2%	.	-36.0%	6.5%
Cc1nc2ccc(Cl)cc2[nH]1	12.5%	.	-8.4%	.	.	.
C/C(=N\Nc1nncc2ccccc12)c1ccc(C(C)(C)C)cc1	-0.2%	.	-7.3%	2.3%	-9.5%[2.33 µM]	56.2µM*
CCCC1=[N+](CC)CCn2c(C)ccc21	6.2%	-1.6%	?	-6.8%	14.1µM*	8.2%
COc1ccc(OC)c(-n2nnnc2SCC(=O)Nc2ccccc2OC)c1	-1.1%	12.0%[2.29 µM]	-21.9%	-0.2%	6.7%[0.501 µM]	-30.1%
O=C(Nc1ccc(C(F)(F)F)cc1)C1CCN(S(=O)(=O)c2ccc(N3CCCC3=O)cc2)CC1	17.2%[57 µM]	.	-13.2%	-19.5%	20.2%	-1.5%[57.1 µM]
Cc1ccc(NC(=O)COC(=O)COc2ccc(Cl)cc2C)c([N+](=O)[O-])c1	-25.1%	-21.3%	?	-0.3%	28.2µM*	?
Oc1c(N=NC(=S)Nc2ccccc2F)c2ccccc2n1Cc1ccc(Cl)cc1	-5.8%	?	?	1.6%	10µM*	?
CCn1c(C)cc(/C=C2\SC(=O)N(CC(=O)Nc3ccc(C)c(C)c3)C2=O)c1C	32.4%	0.5%	-5.5%[57.1 µM]	?	17.6%	0.4%[57.1 µM]
Fc1ccccc1-c1n[nH]c(=S)n1C1CC1	.	.	.	-17.4%	8.91µM*	-24.5%
Cc1nc(-c2ccc(F)cc2)c(CC(=O)N(C)CC(=O)Nc2ccc(Br)cc2C)s1	5.6%	1.5%	-33.1%	.	31.6µM*	-19.5%
CCOc1cccc(NC(=O)c2sc3nc(-c4ccc(F)cc4)ccc3c2N)c1	45.0%	.	-7.6%	.	-16.4%[59 µM]	3.9%
CCOc1ccc(-c2nonc2NC(=O)COc2ccccc2)cc1	30.7%	.	-10.9%	.	-26.7%[59 µM]	6.7%
O=C1c2ccccc2C(=O)N1c1ccccn1	40.4%	.	-12.9%	.	.	.
N=C1N(/N=C/c2ccccc2)C(=Nc2ccccc2)C(=S)N1c1ccccc1	29.6%	-2.3%	0.0%	31.6µM*	10µM*	?
S=c1[nH]c2cc3c(cc2[nH]1)OCCO3	2.6%	0.0%	-31.8%	12.1%	3.55µM*	-13.4%
CCCCC1=CC2=C(OC(C)=O)C(=O)C(C)(OC(=O)C3CCCC3)C(=O)C2=CO1 (stereo not given)	.	.	.	-13.1%	.	.
Cc1oc(-c2ccccc2Cl)nc1CS(=O)(=O)CC(=O)NCc1ccc(F)cc1	34.1%	.	-6.0%	.	5.4%[59 µM]	-5.0%
SMILES	HP1b binding inh	L3MBTL1 block	JMJD2A Tudor	Sfp PPTase inh	G9a inh	BAZ2B block
Cc1ccc(NC(=S)Nc2c(C)n(C)n(-c3ccccc3)c2=O)cc1Cl	51.8%	.	-14.0%	0.5%	-29.1%	-20.7%
Nc1nc(NC(=O)C(Cl)(Cl)Cl)nn1-c1ccccc1	10.9%	28.2µM*	25.1µM*	3.5%	16.3%	8.91µM*
COC(=O)c1ccc(C(=O)OC)c(NC(=O)CSc2cccc[n+]2[O-])c1	?	15.0%	44.7µM*	-103.4%	.	-3.2%
CC(=O)c1cc(-c2ccccc2)n(CCC(=O)NC2CCCCCCC2)c1C	-28.5%	-3.9%	-30.4%	-15.1%	0.9%[59 µM]	50.1µM*
CCCn1nc(C(=O)NNC(=O)Cc2ccc(S(=O)(=O)N3CCOCC3)s2)c2ccccc2c1=O	23.4%	0.3%	-8.2%	.	3.9%	27.0%
O=C(O)c1cccc(NC(=S)NC(=O)c2ccncc2)c1	-19.3%	2.5%	?	?	44.7µM*	.
CCn1c(-c2cc(Cl)ccc2OC)n[nH]c1=S	20.3%	.	7.08µM*	-4.9%	5.62µM*	-0.3%
Cc1ccc(Sc2ncccc2[N+](=O)[O-])cc1	?	.	44.7µM*	4.3%	?	?
COc1ccc(C(=O)O)cc1NC(=S)NC(=O)c1ccc(-c2ccc(Cl)cc2)o1	-21.3%	.	?	?	44.7µM*	?
COc1ccc2c(C)nc(Nc3nc(-c4ccccc4)cc(=O)[nH]3)nc2c1	21.6%	-9.8%	?	11.0%	?	79.4µM*
CN(C)c1ccc(N=c2sc3ccccc3n2C)cc1	10µM*	.	10µM*	13.3%	?	7.94µM*
CCc1ccc(NC(=O)C2CCN(c3cc(C)nc4c(-c5ccc(Cl)cc5)c(C)nn34)CC2)cc1	36.0%	.	3.4%	.	-3.6%[59 µM]	-8.5%
CCn1cc(S(=O)(=O)CC(=O)Nc2ccc3c(c2)OCCO3)c2ccccc21	3.5%	-4.3%	?	4.2%	?	?
O=C(c1cc(=O)[nH]c2ccccc12)N1CCN(c2cccc(C(F)(F)F)c2)CC1	?	-5.3%	?	-5.4%	2.3%	-19.0%
CN1CCN(C(=S)NC(=O)c2ccc(S(=O)(=O)N3CCOCC3)cc2)CC1	-17.7%	6.1%	44.7µM*	44.7µM*	?	?
CN1C(=O)c2ccccc2Sc2ccc(NC(=O)N3CCN(c4ccccc4F)CC3)cc21	7.2%	.	-30.8%	.	-44.8%[59 µM]	-19.3%
CC(=O)c1cc(NC(=O)c2cccc(C(F)(F)F)c2)c(=O)oc1C	-11.7%	.	-20.3%[11.4 µM]	14.1µM*	25.1µM*	-20.4%
COc1ccc(C2CC(=O)Oc3c2c(=O)n(C)c2ccccc32)c(OC)c1OC (stereo not given)	4.0%	8.8%	-21.3%	5.7%	21.1%	4.5%
CC(C)(C)c1ccc(OCCC(=O)OCC(=O)NC2CC2)cc1	27.9%	2.8%	9.5%	.	23.1%[12.7 µM]	-2.4%
COCCCOc1cc(NCc2ccccc2)c2ncn(C(C)C)c2c1	-34.1%	-18.6%	56.2µM*	.	.	.
Cc1cccnc1NCc1ccc(O)c2ncccc12	-15.3%	28.2µM*	22.4µM*	15.9%	1.78µM*	12.6µM*
Cc1ccc(OCCCn2c(-c3ccc(Cl)cc3)nc3ccccc3c2=O)c(C)c1	40.4%	.	20.1%	.	-40.7%[59 µM]	12.8%
CCCCN1CCc2c1nc1ccc(Br)cc1c2N	3.3%	.	-27.6%	-20.3%	8.1%[12.7 µM]	-7.8%
O=C(Nc1ccc(CN2CCOCC2)cc1)c1ccc(Cl)cc1	36.5%	3.8%	-16.2%	16.9%	-9.5%	-2.7%
